High-throughput results deposited in PubChem BioAssay by NMMLSC.
RGS8-Gao reg: regulators of human RGS8-Galphao interaction | P09471 | multiplexed bead flow cytometry, RGS8-Galphao binding; actives lie on both sides | response (percent of control binding), % at 10 µM | hit rate 0.34% among 220,000 | AID 1423; in the data active means response below about 60% or above about 140%; inactive means in between;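 further: Galphao activated as the GDP aluminium fluoride complex binding bead-coupled RGS8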
Target sequence (P09471 whole entry, looked up): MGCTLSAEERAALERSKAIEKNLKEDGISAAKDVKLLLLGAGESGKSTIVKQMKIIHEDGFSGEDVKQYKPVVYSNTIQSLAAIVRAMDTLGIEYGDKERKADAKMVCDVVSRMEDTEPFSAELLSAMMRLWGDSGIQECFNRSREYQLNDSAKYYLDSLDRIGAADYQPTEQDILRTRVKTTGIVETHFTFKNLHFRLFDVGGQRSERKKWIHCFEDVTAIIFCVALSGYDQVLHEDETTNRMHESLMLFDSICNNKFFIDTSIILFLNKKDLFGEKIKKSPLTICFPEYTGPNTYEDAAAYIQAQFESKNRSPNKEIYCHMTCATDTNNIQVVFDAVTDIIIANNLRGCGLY
RGS16-Gao: modulates binding between human RGS16 and Galphao; O15492+P09471; hit rate 0.38% among 220,000; bead-based flow cytometry RGS16-Galphao binding, fluorescence; actives lie on both sides; binding response (% of control), % at 10 µM; AID 1441;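 further: Galphao activated by GDP with aluminum fluoride before binding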
RGS4-Gao reg: human RGS4-Galphao interaction regulation | AID 1415 | Multiplexed bead flow cytometry, RGS4-Galphao binding; actives lie on both sides | hit rate 0.33% among 220,000 | binding response (% of control), % at 10 µM; in the data active means binding response below about 49% or above about 150%; inactive means in between;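 further: fluorescent Galphao activated with aluminum fluoride binding bead-coupled RGS4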
RGS7-Gao: regulators of human RGS7-Galphao interaction; hit rate 0.35% among 220,000; P09471; Multiplexed bead flow cytometry, RGS7-Galphao binding; actives lie on both sides; binding response (% of control), % at 10 µM; in the data active means binding response below about 49% or above about 150%; inconclusive means no clear call, values can overlap the other calls; inactive means in between;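 further: fluorescent Galphao held in activated GDP-AlF4 state binding bead-coupled RGS7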
GSH fluor: GSH bead compound fluorescence profile | hit rate 0.25% among 190,000 | fluorescence (KMESF) at 10 µM | GSH beads flow cytometry, compound fluorescence 488/530 nm; hits give high values; in the data active means fluorescence above about 89;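 further: glutathione beads carrying GST-tagged Bcl family fusion proteins plus one bare bead set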
Avidin fluor: compound fluoresces at 488/530 nm on avidin beads; compound fluorescence 488/530 nm, flow cytometry; hits give high values; fluorescence (KMESF) at 10 µM; hit rate 0.38% among 220,000; in the data active means fluorescence above about 47
RGS-Gao: modulates binding between human RGS4 and Galphao; shares compounds with RGS16-Gao; multiplexed bead flow cytometry, RGS–Galpha-o binding; RGS4–Galpha-o binding response, % at 10 µM; hit rate 99% among 1,600;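 further: fluorescently labeled Galpha-o bound to GDP with aluminium fluoride binding biotinylated RGS beads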
Biotin-avidin: counter-screen: compounds disrupting biotin binding to avidin beads; AID 1783; streptavidin beads, fluorescein-biotin binding, flow cytometry; inhibition, % at 10 µM; 1,700 tested, under 10 active; shares compounds with RGS16-Gao;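 active means inhibition above 50%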;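 further: median green fluorescence of gated singlet beads compared with DMSO control wells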
RGS8-Gao single: RGS8-Galphao interaction regulation, single point confirmation; bead-based flow cytometry RGS8-Galphao binding, fluorescence; actives lie on both sides; binding response (% of control), % at 10 µM; shares compounds with RGS16-Gao; AID 1836; hit rate 3% among 1,700; in the data active means binding response below about 72% or above about 130%; inactive means in between;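 further: Galphao activated as GDP AlF4 complex before binding bead RGS8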
RGS7-Gao confirm: confirmation of regulators of human RGS7-Galphao interaction | hit rate 7.8% among 1,700 | shares compounds with RGS16-Gao | AID 1837 | response (percent of control binding), % at 10 µM | bead-based flow cytometry RGS7-Galphao binding; actives lie on both sides; in the data active means response below about 75% or above about 130%; inactive means in between;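 further: fluorescent Galphao activated with GDP and aluminum fluoride binding bead-coupled RGS7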
RGS16-Gao single: RGS16-Galphao interaction regulation, single point confirmation | response (% of control binding), % at 10 µM | bead-based flow cytometry, RGS16-Galphao binding; actives lie on both sides | shares compounds with RGS16-Gao | hit rate 4% among 1,700; in the data active means response below about 74% or above about 130%; inactive means in between;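 further: Galphao activated as the GDP aluminium fluoride complex binding bead-coupled RGS16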
RGS4-Gao single: RGS4-Galphao interaction regulation, single point confirmation. shares compounds with RGS16-Gao. hit rate 4% among 1,700. binding response (% of control), % at 10 µM. AID 1840. RGS4-Galphao binding, multiplexed bead flow cytometry; actives lie on both sides; in the data active means binding response below about 74% or above about 130%; inactive means in between
RGS19-Gao single: confirmation of regulators of human RGS19-Galphao interaction; shares compounds with RGS16-Gao; bead-based flow cytometry RGS19-Galphao binding; actives lie on both sides; response (percent of control binding), % at 10 µM; hit rate 5% among 1,700; in the data active means response below about 50% or above about 160%; inactive means in between
Target sequence (P09471 whole entry, looked up): as above
Target sequence (P49795 whole entry, looked up): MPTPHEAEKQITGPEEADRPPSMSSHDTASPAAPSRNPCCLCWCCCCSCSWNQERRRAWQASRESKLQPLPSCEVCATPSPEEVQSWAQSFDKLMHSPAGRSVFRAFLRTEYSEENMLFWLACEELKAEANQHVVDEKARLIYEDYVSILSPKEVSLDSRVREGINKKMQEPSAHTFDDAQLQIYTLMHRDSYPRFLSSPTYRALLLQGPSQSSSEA
Numbers stand for hits; i = inactive; ? = inconclusive; nt = no result shown; [ ] = remark or other dose. This is a sample that favours compounds with a hit; in the whole collection about 1.2% have one here. Unless noted, how the calls were made is not given here.

SMILES	RGS8-Gao reg	RGS16-Gao	RGS4-Gao reg	RGS7-Gao	GSH fluor	Avidin fluor	RGS-Gao	Biotin-avidin	RGS8-Gao single	RGS7-Gao confirm	RGS16-Gao single	RGS4-Gao single	RGS19-Gao single
O=C(NNC(=O)C1CCCO1)c1ccccc1Cl (configuration not stated)	nt	nt	nt	nt	i	nt	nt	i	i	i	i	i	i
Cc1cc(C)nc(-n2ncc3c2CC(c2cccc(Cl)c2)CC3=O)n1 (configuration not stated)	i	i	i	i	i	i	nt	nt	nt	nt	nt	nt	nt
CC(C)(C)NC(=O)COC(=O)c1ccc(Cl)nc1	nt	nt	nt	nt	i	nt	nt	i	i	63.7	i	i	45.0
CC(=O)Nc1ccc(Nc2ccc(N3C(=O)CCCC3=O)cc2[N+](=O)[O-])cc1	52.9	i	45.8	47.4	i	i	nt	i	i	i	i	i	i
Cc1ccc2cc(C)c(Sc3nnnn3-c3ccccc3)nc2c1	i	190.8[activator]	i	i	i	i	112.1	i	i	i	i	i	i
CCOC(=O)N1CCN(C(=O)Cn2nc(-c3ccc(Cl)cc3)ccc2=O)CC1	i	i	i	i	i	i	nt	nt	nt	nt	nt	nt	nt
NC(=O)CSc1nnc(-c2ccc(S(=O)(=O)N3CCCCC3)cc2)n1-c1ccccc1	i	334.5[activator]	i	i	i	i	124.8	i	i	i	i	i	i
C=C1c2cccc(O)c2C(O)=C2C(=O)[C@]3(O)C(O)=C(C(N)=O)C(=O)[C@@H](N(C)C)[C@@H]3[C@@H](O)[C@H]12	i	i	i	i	i	i	nt	nt	nt	nt	nt	nt	nt
CS/C(=N\S(=O)(=O)c1cccs1)NC(=O)CSc1nc2ccccc2s1	i	i	i	i	i	i	nt	nt	nt	nt	nt	nt	nt
CCN(CC)S(=O)(=O)c1cccc(NC(=O)COC(=O)c2cc(=O)c3ccccc3o2)c1	i	i	i	i	i	i	nt	nt	nt	nt	nt	nt	nt
COc1ccccc1NS(=O)(=O)c1cc(NC(=O)c2ccncc2)ccc1N1CCOCC1	i	22	i	i	i	i	95	i	i	i	i	i	i
Cc1ccc(C(=O)Nc2ccccc2NC(=O)c2ccc(C)o2)o1	60	i	i	i	240	i	55	i	i	i	i	i	i
OC12CCCCC1C(c1ccc3c(c1)OCO3)N(Cc1ccccc1F)CC2 (configuration not stated)	i	i	i	158[activator]	i	130	113	i	i	i	i	i	i
CCC(=O)Nc1cc(C(C)(C)C)ccc1C(C)=O	i	i	i	i	i	i	nt	nt	nt	nt	nt	nt	nt
CCN(CC)C(=O)c1ccc(S(=O)(=O)NCc2cccnc2)cc1	nt	nt	nt	nt	i	nt	nt	i	i	i	i	i	i
O=C(c1ccc(S(=O)(=O)NCc2ccco2)cc1)N1CCN(Cc2ccc3c(c2)OCO3)CC1	158.3[activator]	i	i	i	i	i	122.0	i	i	i	i	i	i
COc1ccc(C2CC(c3ccc(Br)cc3)Nc3nc(N)nn32)cc1 (configuration not stated)	i	i	i	i	i	i	nt	nt	nt	nt	nt	nt	nt
O=C(NN=C1CCCCCC1)c1ccc(Br)o1	140.8[activator]	326.8[activator]	i	i	i	i	115.2	i	i	i	i	i	i
COc1ccc2c(Cl)c(C(=O)N/N=C/c3c(C)[nH]c4ccccc34)sc2c1	i	i	i	156[activator]	i	i	139	i	i	267[activator]	175[activator]	187[activator]	368[activator]
CCOC(=O)C1=NN(c2cccc(C)c2)C2(S1)SC(C(C)=O)=C(C)N2c1ccccc1 (configuration not stated)	nt	nt	nt	nt	i	nt	nt	i	i	i	i	i	i
CCc1ccc(OCC(=O)Nc2ncc3c(n2)CC(C)(C)CC3=O)cc1	i	i	i	i	i	i	nt	nt	nt	nt	nt	nt	nt
COc1ccc(C(=O)OCc2cc3cccc(C)c3[nH]c2=O)cc1	i	i	i	i	i	i	nt	nt	nt	nt	nt	nt	nt
c1ccc(-c2csc(Nc3ccc4c(c3)OCCO4)n2)cc1	55	i	i	50	i	i	91	i	i	i	i	i	i
NS(=O)(=O)c1cccc(NS(=O)(=O)c2cccc(C(F)(F)F)c2)c1	i	i	i	?	nt	i	nt	nt	nt	nt	nt	nt	nt
CCOC(=O)C(NC(C)=O)(Nc1cccc(F)c1)C(F)(F)F (configuration not stated)	i	i	i	i	i	i	nt	nt	nt	nt	nt	nt	nt
SMILES	RGS8-Gao reg	RGS16-Gao	RGS4-Gao reg	RGS7-Gao	GSH fluor	Avidin fluor	RGS-Gao	Biotin-avidin	RGS8-Gao single	RGS7-Gao confirm	RGS16-Gao single	RGS4-Gao single	RGS19-Gao single
Cc1onc(-c2ccccc2)c1CNS(=O)(=O)c1ccccc1	i	i	i	?	nt	i	nt	nt	nt	nt	nt	nt	nt
CC(Cc1ccccc1)NC(=S)CN1CCCC1=S (configuration not stated)	i	i	i	?	nt	i	nt	nt	nt	nt	nt	nt	nt
COCCn1c(C)cc(/C=C2/SC(=O)N(C(C)C(=O)OC)C2=O)c1C (configuration not stated)	i	224.9[activator]	221.6[activator]	?	nt	129	nt	i	i	i	i	i	i
C=CCNC(=O)NC(=O)COC(=O)c1ccccc1Sc1ccc(C(F)(F)F)cc1[N+](=O)[O-]	i	184[activator]	i	i	i	i	106	i	i	i	i	i	i
CSc1ccccc1NC(=O)C1C2CCC(C2)C1C(=O)O (configuration not stated)	40	21	24	33	i	i	nt	i	i	i	i	i	i
NC1=NC(=O)CC(C(=O)NCCc2ccccc2)S1 (configuration not stated)	3.8	-73	-82	-29	i	nt	nt	i	i	161[activator]	130[activator]	137[activator]	326[activator]
COC(=O)CCCNC(=O)c1ccccn1	i	i	i	231[activator]	i	229	120	i	i	i	i	i	i
O=C(CN1C(=O)NC2(CCCC2)C1=O)Nc1nc(-c2ccc(F)cc2)cs1	i	i	i	i	i	i	nt	nt	nt	nt	nt	nt	nt
CN(c1ccccc1)S(=O)(=O)c1ccc(C(=O)OCC(=O)NCc2cccs2)cc1	i	i	i	?	nt	i	nt	nt	nt	nt	nt	nt	nt
Cc1ccc(-n2sc3ccccc3c2=O)cc1S(=O)(=O)N1CCCCC1	43	i	i	i	i	i	75	nt	nt	nt	nt	nt	nt
COC(=O)CNC(c1ccccc1)c1cc(Br)ccc1NC(C)=O (configuration not stated)	i	i	i	i	i	i	nt	i	i	i	i	i	i
COC(=O)CNC(=O)c1ccc(C)s1	i	i	i	i	i	i	nt	nt	nt	nt	nt	nt	nt
CC(=O)c1ccc(NC(=O)c2ccc(C)c(Br)c2)cc1	i	i	i	i	i	i	nt	nt	nt	nt	nt	nt	nt
